PubChem BioAssay
The source made the active and inactive calls.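 Rule for the calls, unless noted: active = NADPH fluorescence slope more negative than the mean of all samples by about 3 SD, 99.7% confidence; inactive = the rest.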

Assays:
[1] = inhibitors of TNFa-induced NFkB p65 translocation, primary screen, imaging, HUVEC, MLSMR starter and 10KST1 sets (AID 438;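 active = inhibition above 20% together with a positive visual image hit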;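 note: compound added about 3h40 before a 20 min TNFalpha stimulation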;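 for inhibition: signal is the nuclear over cytoplasmic p65 intensity ratio per well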); settings: HUVEC TNFa-induced p65 nuclear translocation; cell count: measured here: nuclei count (cytotoxicity indicator), at 2.08 µM; inhibition: at 2 µM, stronger effect = higher value, 0% TNFa-plus-vehicle, 100% no-TNFa wells
[2] = inhibitors of mutant huntingtin aggregation, primary screen, imaging, exon1htt(103Q)mCFP cells, high-content imaging (AID 483;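 active = visual image review flags a hit and inhibition of aggregation exceeds 20%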;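 note: compound exposure lasted 3 days before fixation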;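 for nuclei count: percent of the per-plate median nuclei count of sample wells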); settings: exon1htt(103Q)mCFP cell line, aggregate imaging, at 2 µM; inhibition of aggregation: stronger effect = higher value; nuclei count: measured here: cell count, toxicity
[3] = inhibitors of E-selectin induction by TNFa, primary screen, imaging, HUVEC, immunofluorescence, MLSMR starter and 10KST1 sets (AID 487;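 active = visually confirmed hit in the image check and inhibition above 20%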;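 for inhibition: signal is fraction of cell area covered by stained E-selectin grains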;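 for nuclei count: 100% = median nuclei count of all wells on the same plate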); settings: HUVEC TNFalpha-induced E-selectin immunofluorescence imaging, at 2 µM; inhibition: stronger effect = higher value; nuclei count: measured here: cell number, toxicity
[4] = molecular target: Voltage-gated potassium channel subunit beta-2 (Rattus norvegicus) (UniProt P62483); assay: KvBeta enzyme negative modulators, primary screen, biochemical, NADPH fluorescence (AID 622;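 active = fluorescence slope higher than the sample average by over 3 SD, cut at about -0.22 in these data, passing the limit was not always enough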;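 note: slope of raw intensity against log time taken from 70 to 1610 s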); settings: recombinant KvBeta, 4-cyanobenzaldehyde reduction, at 10 µM, stronger effect = higher value
[5] = molecular target: Voltage-gated potassium channel subunit beta-2 (Rattus norvegicus) (UniProt P62483); assay: KvBeta positive modulators, primary screen, biochemical, NADPH fluorescence (AID 623); settings: Recombinant KvBeta, NADPH fluorescence decrease slope, 10 min; at 10 µM; stronger effect = lower value;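 note: fluorescence intensity change per second fitted from 20 to 320 s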
[6] = molecular target: Alpha-2C adrenergic receptor (Homo sapiens) (UniProt P18825); assay: modulators of alpha2C/GIRK thallium flux, primary screen, cell-based, HEK293 alpha2C/GIRK1/2 (AID 624;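 active = fluorescence slope after compound addition differing from the mean of all screened samples at 99.7% confidence, in either direction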;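 note: slope of fluorescence ratio to pre-addition baseline per second over 15 to 24 s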); settings: thallium flux BTC fluorescence, at 10 µM, actives lie on both sides
[7] = inhibitors of Sendai virus-induced IRF3 signaling, primary screen, TLR/RLR signaling modifier project, cell-based, Sendai virus stimulus, luciferase, 10K MLSCN set (AID 602276;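 active = inhibition at or above 50% at 10 µM; inactive = inhibition below 50%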;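 note: firefly luciferase from ISG56 promoter only with Renilla not read in this screen; 0% = Sendai virus plus DMSO and 100% = medium plus DMSO without virus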); settings: HEK293 RL24 IRF3 luciferase reporter, at 10 µM, stronger effect = higher value
[8] = inhibitors of poly I:C-induced TLR3 signaling, primary screen, cell-based, poly I:C stimulus, luciferase, 10K MLSCN set (AID 602277;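 active = inhibition of the reporter signal at or above 50%; inactive = inhibition below 50%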); settings: HEK293-TLR3 RL24 IRF3 luciferase reporter, at 10 µM, stronger effect = higher value

Alpha-2C adrenergic receptor (Homo sapiens), sequence (P18825 whole entry, looked up): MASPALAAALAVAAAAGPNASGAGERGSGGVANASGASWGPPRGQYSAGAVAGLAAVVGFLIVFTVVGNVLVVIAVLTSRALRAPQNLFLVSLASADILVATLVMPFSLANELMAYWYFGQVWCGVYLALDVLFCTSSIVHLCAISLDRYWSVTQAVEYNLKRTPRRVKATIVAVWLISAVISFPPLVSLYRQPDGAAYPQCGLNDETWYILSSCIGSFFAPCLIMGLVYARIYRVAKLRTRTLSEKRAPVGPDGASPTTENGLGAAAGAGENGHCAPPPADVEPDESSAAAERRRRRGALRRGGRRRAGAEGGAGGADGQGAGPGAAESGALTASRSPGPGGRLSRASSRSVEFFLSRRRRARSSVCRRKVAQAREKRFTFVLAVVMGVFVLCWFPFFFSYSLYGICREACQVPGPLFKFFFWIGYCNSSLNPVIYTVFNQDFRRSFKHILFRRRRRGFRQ
Voltage-gated potassium channel subunit beta-2 (Rattus norvegicus), sequence (P62483 whole entry, looked up): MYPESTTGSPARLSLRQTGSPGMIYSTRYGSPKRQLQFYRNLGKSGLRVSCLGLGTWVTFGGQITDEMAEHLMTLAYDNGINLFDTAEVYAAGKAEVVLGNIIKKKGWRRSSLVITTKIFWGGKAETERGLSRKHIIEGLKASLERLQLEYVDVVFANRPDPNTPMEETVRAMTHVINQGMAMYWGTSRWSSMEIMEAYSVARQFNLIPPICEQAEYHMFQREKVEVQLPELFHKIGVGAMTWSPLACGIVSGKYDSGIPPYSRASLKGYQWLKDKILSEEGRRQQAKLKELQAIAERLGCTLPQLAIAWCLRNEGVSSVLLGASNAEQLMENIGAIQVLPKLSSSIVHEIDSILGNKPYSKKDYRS

SMILES	cell count [1]	inhibition [1]	inhibition of aggregation [2]	nuclei count [2]	inhibition [3]	nuclei count [3]	fluorescence slope [4]	NADPH fluorescence slope [5]	slope [6]	inhibition [7]	inhibition [8]
CCOC(=O)c1cccc(NC(=O)c2ccco2)c1	690	2.9% (inactive)	-3.3% (inactive)	100%	38.8% (inactive)	97%	-0.387 (inactive)	-6e-05 (inactive)	0.00541 (inactive)	-16.7% (inactive)	-83.6% (inactive)
O=C(c1ccco1)N(Cc1cc2ccccc2[nH]c1=O)C1CCCCC1	312	4.8% (inactive)	-13.6% (inactive)	114%	-42.1% (inactive)	115%	-0.617 (inactive)	2e-05 (inactive)	0.00525 (inactive)	-3.39% (inactive)	6.38% (inactive)
CC(NC(=O)Cc1cccs1)c1ccc2c(c1)OCO2 (stereo not drawn)	333	5.1% (inactive)	-3.8% (inactive)	104%	-9.2% (inactive)	109%	-0.609 (inactive)	-2.4e-05 (inactive)	0.00364 (inactive)	14.9% (inactive)	4.01% (inactive)
O=S(=O)(c1ccc2nc(Cc3cccc(C(F)(F)F)c3)[nH]c2c1)N1CCOCC1	383	1% (inactive)	0% (inactive)	88.3%	-277% (inactive)	105%	-0.615 (inactive)	-2.8e-06 (inactive)	0.00522 (inactive)	11.9% (inactive)	26.3% (inactive)
Cc1cc(NC(=O)c2ccc3c(c2)C(=O)N(Cc2cccnc2)C3=O)no1	770	-6.4% (inactive)	1.8% (inactive)	107%	-127% (inactive)	128%	-0.615 (inactive)	1.2e-05 (inactive)	0.00422 (inactive)	-5.06% (inactive)	-11.7% (inactive)
CC(C)(C)n1nnnc1C(c1ccccc1)N1CCc2ccccc2C1 (stereo not drawn)	481	2.9% (inactive)	16% (inactive)	115%	11.4% (inactive)	110%	-0.48 (inactive)	-0.000258 (inactive)	0.00496 (inactive)	20.4% (inactive)	30.1% (inactive)
COc1ccc(OC)c(NC(=O)CCNS(=O)(=O)c2cccs2)c1	662	7.1% (inactive)	5.1% (inactive)	81.4%	-74.4% (inactive)	91.1%	-0.533 (inactive)	3.3e-05 (inactive)	0.00666 (inactive)	14.1% (inactive)	24.2% (inactive)
COCCNS(=O)(=O)c1cc(F)ccc1OC	782	-6.6% (inactive)	-2.8% (inactive)	113%	-62.4% (inactive)	111%	-0.481 (inactive)	-3.4e-05 (inactive)	0.00632 (inactive)	-4.54% (inactive)	25.9% (inactive)
COC(=O)CNc1nc(C2CC2)nc2c1nnn2Cc1ccccc1Cl	459	8.3% (inactive)	-0.3% (inactive)	83.5%	16.5% (inactive)	97.5%	-0.479 (inactive)	-0.000128 (inactive)	0.00514 (inactive)	18.2% (inactive)	17.8% (inactive)
CN(C)/C=N/c1ncnc2c1cnn2-c1ccc(C(F)(F)F)cn1	565	-0.9% (inactive)	-3.8% (inactive)	110%	21% (inactive)	114%	-0.583 (inactive)	-4.6e-05 (inactive)	0.0102 (inactive)	-45.2% (inactive)	-118% (inactive)
CC(=O)Nc1c2c(nn1-c1ccc(C)cc1C)CSC2	570	0.9% (inactive)	9.6% (inactive)	95.7%	33.7% (inactive)	103%	-0.562 (inactive)	-5.2e-05 (inactive)	0.00674 (inactive)	-12.5% (inactive)	-10.7% (inactive)
COc1cc2c(cc1OC)CN(C(=O)COc1ccc(C)c(C)c1)CC2	653	-3% (inactive)	-11.6% (inactive)	106%	17.1% (inactive)	106%	-0.456 (inactive)	1.3e-05 (inactive)	0.00534 (inactive)	18.6% (inactive)	20.9% (inactive)
CN1CCN(C2=C(Cl)C(=O)N(c3cccc(Cl)c3)C2=O)CC1	396	5.9% (inactive)	8.6% (inactive)	91.3%	-1.1% (inactive)	97.4%	-0.355 (inactive)	-3.9e-05 (inactive)	0.00541 (inactive)	5.11% (inactive)	13.1% (inactive)
CCCS(=O)(=O)N1CCN(C(=O)c2cccs2)CC1	559	7.2% (inactive)	5.4% (inactive)	91%	-58.9% (inactive)	102%	-0.622 (inactive)	-3.8e-05 (inactive)	0.00496 (inactive)	13.1% (inactive)	3.31% (inactive)
Cc1ccc(CCNC(=O)C2CCN(S(=O)(=O)c3ccc4c(c3)CCC(=O)N4)CC2)cc1	742	2.2% (inactive)	-19.2% (inactive)	114%	27% (inactive)	102%	-0.56 (inactive)	1.8e-05 (inactive)	0.00653 (inactive)	-8.22% (inactive)	-0.993% (inactive)
CCCC1c2ccc(C)n2CCN1C(=O)Nc1ccccc1Cl (stereo not drawn)	243	2.3% (inactive)	-6.4% (inactive)	100%	-1% (inactive)	94.7%	-0.564 (inactive)	2.7e-05 (inactive)	0.0054 (inactive)	-53.4% (inactive)	-190% (inactive)
COc1ccc(C(=O)Nc2nncs2)c(OC)c1	746	7.5% (inactive)	-7.4% (inactive)	27%	-98.6% (inactive)	111%	-0.631 (inactive)	3.8e-06 (inactive)	0.00588 (inactive)	-22.9% (inactive)	-48.7% (inactive)
COc1ccc(-n2c(Cc3cccn3C)nnc2SCC(N)=O)cc1	531	-4.4% (inactive)	6.6% (inactive)	63.8%	1.4% (inactive)	99.3%	-0.59 (inactive)	-3.3e-05 (inactive)	0.00644 (inactive)	17.9% (inactive)	27.2% (inactive)
OCCn1c(-c2ccc3c(c2)OCO3)csc1=Nc1ccccc1	565	0.2% (inactive)	-0.6% (inactive)	66.3%	-41.5% (inactive)	112%	-0.59 (inactive)	-2.7e-05 (inactive)	0.00284 (inactive)	-34% (inactive)	-121% (inactive)
COc1cccc(CN2CCN(C(=O)c3ccco3)CC2)c1OC	513	13.6% (inactive)	-4.9% (inactive)	100%	-347% (inactive)	128%	-0.595 (inactive)	1.5e-05 (inactive)	0.00742 (inactive)	11.8% (inactive)	8.85% (inactive)
O=C(CSc1ccc2nnc(-c3ccccc3)n2n1)N1CCN(c2ccccc2)CC1	616	0.3% (inactive)	9.9% (inactive)	110%	-34.8% (inactive)	111%	-0.592 (inactive)	-3.7e-05 (inactive)	0.00674 (inactive)	-9.77% (inactive)	3.8% (inactive)
COCCNC(=O)C(c1ccc(C)o1)N(Cc1ccc(OC)cc1)C(=O)Cn1nnc2ccccc21 (stereo not drawn)	249	7% (inactive)	-3.6% (inactive)	93.1%	25.3% (inactive)	82.9%	-0.648 (inactive)	-1.9e-05 (inactive)	0.00364 (inactive)	10.1% (inactive)	6.31% (inactive)
O=C(Nc1ncnc2sc3c(c12)CCC3)c1ccco1	289	-1.6% (inactive)	0.8% (inactive)	75.8%	-12.5% (inactive)	118%	-0.327 (inactive)	-4.2e-05 (inactive)	0.00564 (inactive)	-7.87% (inactive)	-0.691% (inactive)
CCOC(=O)C(NCc1ccccc1OC)(NC(C)=O)C(F)(F)F (stereo not drawn)	279	-1.5% (inactive)	14.4% (inactive)	97.8%	-72.8% (inactive)	125%	-0.616 (inactive)	-5.3e-06 (inactive)	0.00702 (inactive)	5.22% (inactive)	4.4% (inactive)
CCOc1ccc(NC(=O)c2ccccc2O)cc1	558	-1.7% (inactive)	9.7% (inactive)	71.8%	-114% (inactive)	96.2%	-0.622 (inactive)	-2e-05 (inactive)	0.00439 (inactive)	-59.1% (inactive)	-110% (inactive)
Cc1cc(Nc2ccc(N3CCC(C)CC3)cc2)n2ncnc2n1	426	-2.4% (inactive)	6% (inactive)	103%	-18.3% (inactive)	115%	-0.602 (inactive)	7e-05 (inactive)	0.00396 (inactive)	-6.44% (inactive)	-3.16% (inactive)
COc1ccc(-n2c(Cc3cccn3C)nnc2SCC(=O)Nc2cccc(C)c2C)cc1	816	4.6% (inactive)	4.2% (inactive)	105%	-26.4% (inactive)	110%	-0.596 (inactive)	-4.5e-06 (inactive)	0.00595 (inactive)	0.797% (inactive)	27.3% (inactive)
COc1ccc(-n2c(Cc3cccn3C)nnc2SCC(=O)NCC2CCCO2)cc1 (stereo not drawn)	846	1.8% (inactive)	21.3% (inactive)	103%	-182% (inactive)	130%	-0.56 (inactive)	-3.5e-05 (inactive)	0.00701 (inactive)	8.65% (inactive)	32% (inactive)
